# Records with an inconclusive call do not appear. Activity calls are given as the source filed them. Rule for the calls, unless noted: active = hit-call score of the fitted dose curve at least 0.9, where 1 is the maximum; inconclusive = response in the unintended direction; inactive = score below 0.9.
# What was measured:
# [1] = read-out: Intercellular Adhesion Molecule 1 (ICAM1), ICAM1 (gene 3383); experiment: BSK_3C_ICAM1: BioMAP Diversity Plus: 3C Assay for Intercellular Adhesion Molecule 1 (ICAM1) Biomarker Activity (AID 2283003; active = hit-call score of the fitted dose curve at least 0.9, where 1 is the maximum; inactive = score below 0.9); details: primary human endothelial cells (HUVEC); actives raise or lower the signal
# Procedure, shortened: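 ICAM-1 levels measured by ELISA after HUVEC cultures in the 3C system had been dosed for 24 h. Gain or loss of signal relative to DMSO was fitted in both directions.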
# [2] = BSK_3C_Proliferation: Cell Proliferation Assessment in the BioMAP Diversity Plus: 3C Assay (AID 2283006; active = hit-call score of the fitted dose curve at least 0.9, where 1 is the maximum; inactive = score below 0.9;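 for AC50: potency may reflect either rise or fall in cell number versus DMSO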); details: primary human endothelial cells (HUVEC)
# Procedure, shortened: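 Read-out is total protein by SRB absorbance at 560 nm, taken as a proxy for relative cell number. Primary human umbilical vein endothelium cultured below confluence was dosed for 48 h, TCA-fixed and SRB-stained; curves were fitted bidirectionally versus DMSO.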
# [3] = target: Nuclear receptor subfamily 1 group I member 2 (Homo sapiens) (UniProt O75469); experiment: ATG_PXR_TRANS: Attagene TRANS-FACTORIAL HepG2 Assay for human Pregnane X Receptor (PXR) (AID 2283008)
# Nuclear receptor subfamily 1 group I member 2 (Homo sapiens), sequence (O75469 whole entry, looked up, the tested form may be a part): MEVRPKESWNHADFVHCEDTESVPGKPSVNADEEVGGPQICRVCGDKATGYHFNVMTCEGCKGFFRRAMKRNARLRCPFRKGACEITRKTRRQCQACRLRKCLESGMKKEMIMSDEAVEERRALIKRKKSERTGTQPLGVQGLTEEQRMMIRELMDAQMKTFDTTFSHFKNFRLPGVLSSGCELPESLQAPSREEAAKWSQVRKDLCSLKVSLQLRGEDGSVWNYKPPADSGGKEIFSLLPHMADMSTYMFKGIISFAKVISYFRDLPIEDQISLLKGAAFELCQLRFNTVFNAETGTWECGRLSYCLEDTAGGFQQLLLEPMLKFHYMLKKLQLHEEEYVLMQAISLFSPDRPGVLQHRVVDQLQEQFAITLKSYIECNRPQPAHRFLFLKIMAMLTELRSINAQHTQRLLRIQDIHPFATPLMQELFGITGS
# Procedure, shortened: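 Fluorescence intensity of FAM-labelled, HpaI-digested reporter amplicons, separated by capillary electrophoresis, quantifies induction. HepG2 cells with PXR-Gal4 trans-reporter system were exposed 24 h; DMSO defines baseline.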
# [4] = target: human RAR-related Orphan Receptor beta (RORb), RORB (gene 6096) (UniProt Q92753); experiment: ATG_RORb_TRANS: Attagene TRANS-FACTORIAL HepG2 Assay for human RAR-related Orphan Receptor beta (RORb) (AID 2283010)
# human RAR-related Orphan Receptor beta (RORb), RORB (gene 6096), sequence (Q92753 whole entry, looked up, the tested form may be a part): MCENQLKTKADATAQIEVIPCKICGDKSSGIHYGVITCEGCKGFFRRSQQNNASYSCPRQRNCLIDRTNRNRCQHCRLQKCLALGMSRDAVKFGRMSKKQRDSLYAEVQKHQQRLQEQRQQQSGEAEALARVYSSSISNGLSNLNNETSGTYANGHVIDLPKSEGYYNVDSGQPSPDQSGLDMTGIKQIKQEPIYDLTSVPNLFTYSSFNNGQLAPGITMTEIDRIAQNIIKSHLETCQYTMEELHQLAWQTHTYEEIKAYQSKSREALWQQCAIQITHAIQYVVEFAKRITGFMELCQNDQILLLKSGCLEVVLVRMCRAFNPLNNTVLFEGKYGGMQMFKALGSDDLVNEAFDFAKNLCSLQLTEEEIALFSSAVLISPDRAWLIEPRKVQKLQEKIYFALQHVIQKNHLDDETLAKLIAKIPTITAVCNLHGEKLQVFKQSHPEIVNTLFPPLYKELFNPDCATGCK
# Procedure, shortened: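 Readout is reporter-gene mRNA induction, detected as fluorescence after RT-PCR and capillary electrophoresis, fitted for gain of signal against DMSO controls. Transiently transfected HepG2 liver cells carrying GAL4-UAS reporter constructs were treated for 24 hours.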
# [5] = target: Retinoic acid receptor RXR-alpha (Homo sapiens) (UniProt P19793); experiment: ATG_RXRa_TRANS: Attagene TRANS-FACTORIAL HepG2 Assay for human Retinoid X Receptor alpha (RXRa) (AID 2283012)
# Retinoic acid receptor RXR-alpha (Homo sapiens), sequence (P19793 whole entry, looked up, the tested form may be a part): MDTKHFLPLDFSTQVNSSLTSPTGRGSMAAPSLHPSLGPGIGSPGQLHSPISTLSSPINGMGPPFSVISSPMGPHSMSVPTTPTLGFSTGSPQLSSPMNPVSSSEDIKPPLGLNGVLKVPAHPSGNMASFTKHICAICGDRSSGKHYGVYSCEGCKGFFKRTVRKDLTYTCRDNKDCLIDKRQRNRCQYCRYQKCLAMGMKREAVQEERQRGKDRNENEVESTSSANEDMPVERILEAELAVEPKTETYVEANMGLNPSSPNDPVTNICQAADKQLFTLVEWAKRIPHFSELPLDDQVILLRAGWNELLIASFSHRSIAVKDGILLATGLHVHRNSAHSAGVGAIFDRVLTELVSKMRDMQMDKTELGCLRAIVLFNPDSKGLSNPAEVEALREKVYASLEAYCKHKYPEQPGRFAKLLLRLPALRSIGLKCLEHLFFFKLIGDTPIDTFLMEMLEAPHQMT
# Procedure, shortened: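 Transient transfection of human HepG2 with multiple GAL4-UAS reporter constructs; 24 h compound exposure; total RNA isolated, reverse-transcribed, PCR-amplified, 6-FAM labelled, HpaI-cut, resolved by capillary electrophoresis. Positive-direction fit versus DMSO.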
# [6] = target: human RAR-related Orphan Receptor gamma (RORg), RORC (gene 6097) (UniProt P51449); experiment: ATG_RORg_TRANS: Attagene TRANS-FACTORIAL HepG2 Assay for human RAR-related Orphan Receptor gamma (RORg) (AID 2283011);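 for AC50: potency for induction of reporter transcripts above DMSO so activators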
# human RAR-related Orphan Receptor gamma (RORg), RORC (gene 6097), sequence (P51449 whole entry, looked up, the tested form may be a part): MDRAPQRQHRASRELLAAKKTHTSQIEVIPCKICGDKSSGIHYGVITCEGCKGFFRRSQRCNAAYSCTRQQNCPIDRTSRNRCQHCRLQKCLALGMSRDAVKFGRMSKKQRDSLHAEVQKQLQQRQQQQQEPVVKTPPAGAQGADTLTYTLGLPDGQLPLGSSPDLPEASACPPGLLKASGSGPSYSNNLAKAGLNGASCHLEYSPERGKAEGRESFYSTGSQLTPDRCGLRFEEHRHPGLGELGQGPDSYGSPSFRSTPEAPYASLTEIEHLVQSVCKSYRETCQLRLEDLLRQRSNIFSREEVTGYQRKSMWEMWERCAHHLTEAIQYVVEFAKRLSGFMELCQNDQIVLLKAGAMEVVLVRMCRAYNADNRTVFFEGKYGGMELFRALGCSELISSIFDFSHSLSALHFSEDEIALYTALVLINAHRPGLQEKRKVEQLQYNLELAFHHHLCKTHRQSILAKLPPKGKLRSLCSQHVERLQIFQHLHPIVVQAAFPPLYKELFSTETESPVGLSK
# Procedure, shortened: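 Reporter transcripts from a transfected RORg-GAL4 chimera in HepG2 cells were quantified 24 h after dosing by RT-PCR, 6-FAM labelling, HpaI digestion and capillary electrophoresis; increases over DMSO baseline were fitted.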
# [7] = target: human Retinoid X Receptor beta (RXRb), RXRB (gene 6257) (UniProt P28702); experiment: ATG_RXRb_TRANS: Attagene TRANS-FACTORIAL HepG2 Assay for human Retinoid X Receptor beta (RXRb) (AID 2283013)
# human Retinoid X Receptor beta (RXRb), RXRB (gene 6257), sequence (P28702 whole entry, looked up, the tested form may be a part): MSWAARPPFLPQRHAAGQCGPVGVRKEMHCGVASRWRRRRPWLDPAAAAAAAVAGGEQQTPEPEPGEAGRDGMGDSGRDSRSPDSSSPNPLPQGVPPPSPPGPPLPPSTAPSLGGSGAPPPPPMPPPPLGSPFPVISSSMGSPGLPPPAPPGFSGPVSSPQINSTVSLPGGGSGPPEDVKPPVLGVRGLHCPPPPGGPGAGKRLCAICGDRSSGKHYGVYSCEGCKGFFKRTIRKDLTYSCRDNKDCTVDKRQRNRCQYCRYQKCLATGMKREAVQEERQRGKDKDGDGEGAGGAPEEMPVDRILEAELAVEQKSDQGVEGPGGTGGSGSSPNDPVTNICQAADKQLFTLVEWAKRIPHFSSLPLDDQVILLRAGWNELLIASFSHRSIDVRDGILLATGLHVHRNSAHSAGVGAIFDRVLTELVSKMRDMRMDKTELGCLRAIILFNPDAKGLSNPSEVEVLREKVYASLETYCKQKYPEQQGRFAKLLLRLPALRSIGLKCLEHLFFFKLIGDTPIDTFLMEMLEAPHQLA
# Procedure, shortened: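 Transfect HepG2 with GAL4-UAS multi-reporter constructs (chimeric NR-Gal4, TRANS format); dose compound 24 h; isolate RNA, RT-PCR, FAM primer extension, HpaI digest; quantify by capillary electrophoresis; positive direction vs DMSO.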
# [8] = target: Peroxisome proliferator-activated receptor gamma (Homo sapiens) (UniProt P37231); experiment: ATG_PPARg_TRANS: Attagene TRANS-FACTORIAL HepG2 Assay for human Peroxisome Proliferator-activated Receptor-gamma (PPARg) (AID 2283007)
# Peroxisome proliferator-activated receptor gamma (Homo sapiens), sequence (P37231 whole entry, looked up, the tested form may be a part): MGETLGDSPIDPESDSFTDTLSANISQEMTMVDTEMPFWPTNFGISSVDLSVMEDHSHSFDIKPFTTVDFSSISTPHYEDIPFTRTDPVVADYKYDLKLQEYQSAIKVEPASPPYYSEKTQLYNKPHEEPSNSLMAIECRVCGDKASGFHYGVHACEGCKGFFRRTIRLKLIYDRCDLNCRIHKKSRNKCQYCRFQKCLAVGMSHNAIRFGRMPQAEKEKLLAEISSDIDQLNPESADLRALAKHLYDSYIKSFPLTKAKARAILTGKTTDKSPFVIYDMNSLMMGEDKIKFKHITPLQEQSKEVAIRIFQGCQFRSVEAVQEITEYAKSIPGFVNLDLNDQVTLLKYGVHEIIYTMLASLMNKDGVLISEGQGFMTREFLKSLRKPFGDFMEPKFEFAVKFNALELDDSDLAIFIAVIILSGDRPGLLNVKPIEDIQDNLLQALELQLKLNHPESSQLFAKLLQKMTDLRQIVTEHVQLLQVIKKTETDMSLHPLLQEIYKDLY
# Procedure, shortened: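 HepG2 cells transiently transfected with multiplexed GAL4-UAS reporter units and exogenous chimeric NR-Gal4 proteins; reporter mRNA quantified after 24 h compound exposure by RT-PCR, fluorescent labelling, HpaI digestion and capillary electrophoresis; gain-of-signal fitted versus DMSO baseline.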
compound,measurement,setting,value
Cc1ccc(N)c(N)c1,outcome,[1],inactive
same,AC50,[2],2.11 µM (active)
same,outcome,[3],inactive
same,outcome,[4],inactive
same,outcome,[5],inactive
C[N+](C)(C)CC1CO1 (stereo not given),outcome,[1],inactive
same,outcome,[2],inactive
same,outcome,[4],inactive
Cc1ccc(N)cc1,outcome,[1],inactive
same,outcome,[2],inactive
same,outcome,[4],inactive
same,outcome,[6],inactive
same,outcome,[7],inactive
CCC[CH2][Sn]([Cl])([CH2]CCC)[CH2]CCC,AC50,[1],0.148 µM (active)
same,AC50,[2],0.148 µM (active)
same,AC50,[3],0.927 µM (active)
same,AC50,[5],0.245 µM (active)
same,AC50,[7],0.0637 µM (active)
c1ccc(NNc2ccccc2)cc1,outcome,[1],inactive
same,outcome,[2],inactive
same,outcome,[3],inactive
same,outcome,[4],inactive
same,outcome,[6],inactive
same,outcome,[5],inactive
same,AC50,[7],100 µM (active)
Clc1ccc(C(c2ccc(Cl)cc2)C(Cl)Cl)cc1,AC50,[1],37.9 µM (active)
same,AC50,[2],15.3 µM (active)
same,outcome,[8],inactive
same,AC50,[3],7.96 µM (active)
same,AC50,[7],33.4 µM (active)
c1ccc(C2CO2)cc1 (stereo not given),outcome,[1],inactive
same,outcome,[2],inactive
same,outcome,[8],inactive
same,outcome,[6],inactive
COP(=S)(OC)SCN1C(=O)c2ccccc2C1=O,outcome,[1],inactive
same,AC50,[2],28.4 µM (active)
same,outcome,[8],inactive
same,outcome,[3],inactive
same,outcome,[7],inactive
CCCCOC(=O)c1ccccc1C(=O)OCc1ccccc1,outcome,[1],inactive
same,AC50,[2],14.4 µM (active)
same,outcome,[3],inactive
same,outcome,[5],inactive
same,outcome,[7],inactive
CCCSC(=O)N(CCC)CCC,outcome,[1],inactive
same,outcome,[2],inactive
same,outcome,[3],inactive
same,AC50,[6],132 µM (active)
same,AC50,[7],34.1 µM (active)
Nc1ccc([N+](=O)[O-])cc1,outcome,[1],inactive
same,outcome,[2],inactive
same,outcome,[3],inactive
same,outcome,[6],inactive
same,outcome,[5],inactive
same,outcome,[7],inactive
CC(C)(C)OOC(=O)c1ccccc1,outcome,[1],inactive
same,outcome,[2],inactive
same,outcome,[5],inactive
COc1cc(C=O)cc2c1[C@H](COC(N)=O)[C@]1(OC(C)=O)ON2C[C@H]2[C@@H]1N2C(C)=O,AC50,[1],23.3 µM (active)
same,AC50,[2],0.369 µM (active)
same,outcome,[8],inactive
same,outcome,[6],inactive
Cc1ccc([N+](=O)[O-])cc1,outcome,[1],inactive
same,outcome,[2],inactive
same,outcome,[3],inactive
same,outcome,[5],inactive
same,outcome,[7],inactive
CCC12COCN1COC2,outcome,[1],inactive
same,outcome,[2],inactive
same,outcome,[3],inactive
same,outcome,[4],inactive
same,outcome,[5],inactive
CCCCCOC(=O)c1ccccc1C(=O)OCCCCC,outcome,[1],inactive
same,AC50,[2],19.1 µM (active)
same,AC50,[8],49.7 µM (active)
same,AC50,[3],27.9 µM (active)
same,outcome,[7],inactive
CCN(CC)CCO,outcome,[1],inactive
same,outcome,[2],inactive
same,outcome,[5],inactive
same,outcome,[7],inactive
Clc1ccc(C(c2ccc(Cl)cc2)C(Cl)(Cl)Cl)cc1,AC50,[1],34.7 µM (active)
same,AC50,[2],20.1 µM (active)
same,outcome,[8],inactive
same,outcome,[7],inactive
CN(C)c1ccccc1,outcome,[1],inactive
same,outcome,[2],inactive
same,outcome,[4],inactive
same,outcome,[5],inactive
O=C(N[C@H](c1ccccc1)[C@@H]1CN2CCC1CC2)c1c(Cl)ccc(C(F)(F)F)c1Cl,outcome,[1],inactive
same,AC50,[2],29.7 µM (active)
same,AC50,[3],0.226 µM (active)
same,outcome,[7],inactive
Nc1cc(Cl)cc(C(=O)O)c1Cl,outcome,[1],inactive
same,outcome,[2],inactive
same,outcome,[8],inactive
same,outcome,[4],inactive
same,outcome,[6],inactive
COC(=O)c1ccccc1N,outcome,[1],inactive
same,outcome,[2],inactive
same,outcome,[4],inactive
same,outcome,[6],inactive
same,outcome,[7],inactive
OCCCBr,outcome,[1],inactive
same,outcome,[2],inactive
same,outcome,[3],inactive
same,outcome,[6],inactive
same,outcome,[7],inactive
CC(C)COC(=O)c1ccccc1C(=O)OCC(C)C,outcome,[1],inactive
same,AC50,[2],28.6 µM (active)
same,AC50,[8],44.6 µM (active)
same,outcome,[5],inactive
same,AC50,[7],43.6 µM (active)
CN(C)C(=O)Nc1ccc(Cl)cc1,outcome,[1],inactive
same,outcome,[2],inactive
same,outcome,[8],inactive
same,outcome,[5],inactive
CCN(CC)N=O,outcome,[1],inactive
same,outcome,[2],inactive
same,outcome,[6],inactive

# Reference: PubChem BioAssay (EPA / NIEHS)
